The values that follow come from PubChem BioAssay AID540254 (Southern Research Specialized Biocontainment Screening …, 2011).

Screen size: about 1,800 compounds; fewer than 10 were called active. No rule for the calls is given here. A selection follows. Entries that show only a call come without a potency. Potency and affinity values are given separately.

This assay in a line: antiviral activity against H1N1 influenza, dose response, cell-based, strain KY180 (AID 540254). To be noted: H1N1 KY180 influenza antiviral cell-based screen; series mostly up to 40 µM.
On to `O=C(Nc1nc(-c2ccccn2)cs1)C1COc2ccccc2O1` (configuration not stated), for which the call was inactive.
For `CC(=O)N/N=C(\C)c1cccc(NC(=O)c2cccs2)c1` the value was “inactive”; for `O=C(Nc1nc2c(s1)CCCC2)C1COc2ccccc2O1` (configuration not stated), “inactive”; for `Cn1c(=O)c2[nH]c(NN=Cc3ccc(Br)cc3)nc2n(C)c1=O`, “inactive”.
On to `COc1ccc(C(=O)NC(=S)NNC(=O)c2cnccn2)cc1OC`, for which the molecule was called inactive.
For `COC(=O)c1ccccc1NC1=C/C(=N\S(=O)(=O)c2ccc(C(=O)O)cc2)c2ccccc2C1=O` the value was “inactive”; for `CCNC(=S)NNC(=O)c1ccccn1`, “inactive”; for `O=c1c2ccccc2ncn1Cc1ccco1`, “inactive”.
As for `Oc1c(CN2CCCCC2)ccc2cccnc12`, the entry is “inactive”.
For `COCc1cc(C)nc(SCC(=O)Nc2ccc3c(c2)n(C)c(=O)n3C)c1C#N` the value was “inactive”; for `Nc1ccccc1C(=O)NCc1ccc(Cl)cc1`, “inactive”; for `Nc1nc(SCc2ccc([N+](=O)[O-])cc2)nc2nc3c(cc12)CCCC3`, “inactive”.
For the molecule `CCN(CC)CCNc1nc2cc(OC)c(OC)cc2c2nc(-c3ccccc3)nn12`, the call was inactive.
As for `Cc1cc(N(C)N)nc(NC(=O)NS(=O)(=O)c2ccccc2Cl)n1`, the entry is “inactive”; as for `Cn1cc(S(=O)(=O)Nc2ccc(Br)cc2F)c(=O)n(C)c1=O`, “inactive”; as for `O=C(NCC1CCCO1)C(=O)N/N=C/c1cc(Cl)ccc1O` (configuration not stated), “inactive”.
For `O=C(NCCCN1CCOCC1)C(=O)N/N=C/c1ccccc1O` the value was “inactive”.
For `Cc1ccc(OCCn2c(C3CC(=O)N(Cc4ccccc4)C3)nc3ccccc32)cc1` (configuration not stated) the value was “inactive”; for `CCOC(=O)c1cnc(-n2[nH]c(C)c(Cc3ccccc3)c2=O)[nH]c1=O`, “inactive”.
With `Cc1ccc(C(c2nnnn2Cc2cccs2)N2CCN(Cc3ccc4c(c3)OCO4)CC2)cc1` (configuration not stated), the molecule was classed as inactive.
`COc1cc(/C=C2\SC(c3ccccc3)=NC2=O)cc(Cl)c1O`: the molecule was classed as inactive.
For `COC(=O)C1CCN(C(=O)Cc2ccc(C)cc2)CC1` the value was “inactive”; for `COc1ccc(Cc2nnc(N/N=C/c3ccc(O)cc3)[nH]c2=O)cc1OC`, “inactive”; for `CC1CC(=O)N(C)c2ccc([N+](=O)[O-])cc2N1` (configuration not stated), “inactive”.
For `O=C(c1cc2ccccc2o1)N1CCCCCC1` the value was “inactive”.
As for `COc1cc(OC)cc(C(=O)NC(=S)NNC(=O)c2cnccn2)c1`, the entry is “inactive”; as for `CC1CCCC(C)N1c1nnc(NC(=O)Cn2c(=O)oc3ccccc32)s1` (configuration not stated), “inactive”.
`Fc1ccc(-[n+]2nc(Nc3ccccc3)sc2-c2c(Cl)cccc2Cl)cc1`: the outcome was inactive.
With `CC1NC(=O)NC1CCCCCC(=O)Nc1ccc(F)cc1` (configuration not stated), the molecule was classed as inactive.
As for `CCc1nnc(SCC(=O)N2CCc3ccccc32)n1CC`, the entry is “inactive”; as for `O=C(CNCc1ccccn1)Nc1cc(S(=O)(=O)N2CCCCC2)ccc1Cl`, “inactive”; as for `Cc1nc2sccn2c(=O)c1S(=O)(=O)N1CCN(c2ccc(F)cc2)CC1`, “inactive”.
Consider `O=C1NC(c2ccccn2)Nc2sc3c(c21)CCC3` (configuration not stated), for which the molecule was called inactive.
For the molecule `COc1cccc(/C=N/NC(=O)CCCC(=O)NC2CCCCC2)c1`, the call was inactive.
As for `CCOC(=O)Cn1c(=O)oc2cc(S(=O)(=O)NCc3ccccn3)ccc21`, the entry is “inactive”; as for `COc1cccc(C2c3c(oc4ccc(Cl)cc4c3=O)C(=O)N2c2cc(C)on2)c1OC` (configuration not stated), “inactive”; as for `CC(/C=N/NC(=O)c1ccc(Cn2cc([N+](=O)[O-])cn2)o1)=C\c1ccccc1`, “inactive”.
For `CCOc1ccc(C(=O)NCCn2cc(SCC(=O)Nc3cc(C)on3)c3ccccc32)cc1` the value was “inactive”.
For `O=C(N/N=C/c1ccc([N+](=O)[O-])cc1)c1ccccc1OCc1ccccc1` the value was “inactive”.
As for `CC(=O)Cc1nsc(NC(=O)c2ccc(-c3cc(C(F)(F)F)ccc3Cl)o2)n1`, the call was inactive.
Regarding `CCCCC(=O)NC(c1ccc(N(C)C)cc1)c1ccc2cccnc2c1O` (configuration not stated), the outcome was inactive.
Regarding `CC(C)COC(=O)c1ccc2c(c1O)C(=O)c1ccccc1C2=O`, the call was inactive.
As for `O=C(CSc1ccccc1)Nc1nnc(/C=C/c2ccccc2)s1`, the entry is “inactive”; as for `CCOC(=O)CCSCC(=O)Nc1nnc(C)s1`, “inactive”.
For `COc1ccc(C(CNC(=O)CN2C(=O)NC3(CCCC3)C2=O)N(C)C)cc1` (configuration not stated) the value was “inactive”; for `COc1ccc(C(=O)COC(=O)CN2CC(=O)Oc3ccccc32)cc1Br`, “inactive”; for `O=C(NC1CCCC1)C(c1cccnc1)N(C(=O)c1csnn1)c1ccccc1Cl` (configuration not stated), “inactive”.
As to `CCOC(=O)C1=C(C)N(C)C(C)=C(C(=O)OCC)C1c1ccncc1`, the molecule was classed as inactive.
As for `O=[N+]([O-])c1ccc(CSc2ccc(-c3ccccn3)nn2)cc1`, the outcome was inactive.
As for `O=C(NN=C1CCCCCC1)c1cccs1`, the entry is “inactive”; as for `CCOC(=O)C1CCN(c2c(NC3CCCCCCC3)c(=O)c2=O)CC1`, “inactive”.
In the case of `CC(C)C(=O)N(c1cc2sc(=O)oc2c2ccccc12)S(=O)(=O)c1cccs1`, the outcome was inactive.
As for `CN1C(=O)/C(=C\c2cc(N=Nc3ccccc3)ccc2O)SC1=S`, the entry is “inactive”; as for `CCCC(=O)OC(C(=O)Nc1cc(C(F)(F)F)ccc1Cl)c1ccccc1` (configuration not stated), “inactive”.
For `Cc1ccccc1-c1nc(CN2CCC(C(=O)N3CCC(C(N)=O)CC3)CC2)c(C)o1` the value was “inactive”; for `O=C(O)c1ccc(-n2nnnc2Oc2cccc3cccnc23)cc1`, “inactive”; for `Cc1ccc(NC(=O)C2CCCN(c3ncccn3)C2)cc1F` (configuration not stated), “inactive”.
For `CN(C)S(=O)(=O)c1cccc(NC(=O)CNCc2ccccn2)c1` the value was “inactive”; for `COc1ccc(C)cc1NC(=O)CSc1ccc(-c2ccccn2)nn1`, “inactive”.
For `COc1ccc(N2CCN(CCCNS(=O)(=O)c3ccc4c(c3)oc(=O)n4C)CC2)cc1`, the outcome was inactive.
As for `COc1ccc(N2CCN(CCCNC(=O)c3cc4sccc4n3C)CC2)cc1`, the entry is “inactive”.
For `COc1ccc(N2CCN(C(=O)c3cccc(Cn4cc(Cl)cn4)c3)CC2)cc1` the value was “inactive”; for `COc1ccccc1-c1c(C)nn2c(N3CCN(Cc4ccccc4)CC3)cc(C)nc12`, “inactive”; for `Cc1ccc(C)c(N=Nc2nc3ccccc3n2C)c1`, “inactive”.
For `NS(=O)(=O)c1ccc(NC(=O)Nc2ccc3c(c2)OCO3)cc1` the value was “inactive”; for `COc1ccc(/C=N\NC(=O)c2cc(O)c(O)c(O)c2)cc1COc1ccc(C(=O)OCC(C)C)cc1`, “inactive”.
In the case of `Cc1ccc(-c2csc(NC(=O)c3cccc(N4C(=O)CCC4=O)c3)n2)o1`, the outcome was inactive.
As for `Cc1cc2cc(CNC(=O)c3ccc(S(=O)(=O)N4CCCC4)cc3)ccc2n1C`, the entry is “inactive”; as for `Cc1cc(C)c(NN=c2c(=O)c3ccccc3c2=O)c(C)c1`, “inactive”.
For `COCc1cc(=O)[nH]c(Nc2nc3ccc(C)cc3o2)n1` the value was “inactive”; for `O=C(CCCN1C(=O)c2ccccc2C1=O)Nc1sc2c(c1C(=O)NCc1ccco1)CCC2`, “inactive”; for `Cc1ccc(-c2nc3ncccn3c2Nc2ccc3c(c2)OCO3)o1`, “inactive”.
For `O=[N+]([O-])c1cc(/C=N/N/C(=N/c2ccccn2)c2ccccn2)ccc1O` the value was “inactive”; for `O=[N+]([O-])c1cc2no[n+]([O-])c2cc1N1CCCCC1`, “inactive”.
For the molecule `CCOc1ccc(C(=O)N/N=C/c2cccc3cccnc23)cc1`, the result was inactive.
As for `Cc1nc2ccc(S(=O)(=O)Nc3cccc(-c4nc5cccnc5s4)c3C)cc2s1`, the entry is “inactive”.
As for `COc1cc(C2CC(=O)Oc3c(C(CCN4CCCC(C)C4)c4ccc(N(C)C)cc4)c(OC)cc(OC)c32)cc(OC)c1OC` (configuration not stated), the entry is “inactive”; as for `CCOc1cc2c(cc1OCC)-n1cccc1C(c1ccc(C(C)C)cc1)NC2` (configuration not stated), “inactive”; as for `CSc1cccc(NC(=S)N(CCN(C)C)C(C)c2ccccn2)c1` (configuration not stated), “inactive”.
As for `Cc1ccccc1NC(=S)N(CCN(C)C)C(C)c1ccccn1` (configuration not stated), the entry is “inactive”; as for `O=C(Cn1cc(SCc2ccc(Cl)cc2)c2ccccc21)N1CCOCC1`, “inactive”.
Take `O=C1C(NS(=O)(=O)c2ccc(Br)cc2)=C(N2CCCCC2)C(=O)c2ccccc21`: the call was inactive.
Take `CCN(CC)C(=O)CCc1nc2sc3c(c2c(=O)[nH]1)CCCC3`: the molecule was classed as inactive.
For `O=C(CN1CCN(Cc2cccc(Cl)c2)C1=O)NCc1ccccn1` the value was “inactive”; for `Cc1ccc(Cl)c(NC(=O)COC(=O)CNS(=O)(=O)/C=C/c2ccccc2)c1Cl`, “inactive”.
In the case of `CC(C)C(=O)N(c1ccc2oc(=O)sc2c1)S(=O)(=O)c1ccccc1`, the molecule was classed as inactive.
With `CC(=NNC(=S)N1CCC1)c1ccccn1`, the molecule was classed as inactive.
For `COc1ccccc1C(CCNCc1ccc(N(C)C)cc1)c1ccc(OC(C)C)cc1` (configuration not stated) the value was “inactive”.
As for `CSC1=NC(C)(C)CC2(C)Nc3ccccc3N12` (configuration not stated), the entry is “inactive”.
For `Cc1cccn2cc(CCNS(=O)(=O)c3ccc4c(c3)OCCO4)nc12` the value was “inactive”; for `Cc1cc(C(=O)N/N=C/c2cc([N+](=O)[O-])ccc2O)c2ccccc2n1`, “inactive”; for `CC(C)(C)c1nnc(N/N=C/c2cc(Br)ccc2O)n(N)c1=O`, “inactive”.
